# According to PubChem BioAssay (Tox21):
# Records with an inconclusive call do not appear. Entries that show only a call come without a potency. Unmarked numbers belong to inactive results. Activity calls are given as the source filed them. The call rests on the fitted dose curve; in most records, active means well fitted cell-killing curve with a large enough effect in the repeat runs; inconclusive means weak or mixed curves, or effect the other way; inactive means flat fitted curve, though single readings scatter.
# Assay: qHTS assay to identify small molecule agonists of the constitutive androstane receptor (CAR) signaling pathway - cell viability counter screen (AID 1224836); further: nearly all actives have a fitted effect of over 45% in size
# Settings: HepG2-CYP2B6-hCAR viability, CellTiter-Fluor, 23 h, PK11195 added to every well; series mostly up to 92.4 µM
# Description: U.S. Tox21 Program National Center for Advancing Translational Sciences [NCATS] NIH Chemical Genomics Center [NCGC] U.S. Environmental Protection Agency [EPA] National Institutes of Environmental Health Sciences [NIEHS] National Toxicology Program [NTP] U.S. Food and Drug Administration [FDA] Tox21 Assay Overview: The constitutive androstane receptor (CAR) is a nuclear receptor which regulates multiple drug metabolizing enzymes (DMEs) and transporters. Activating CAR will generally increase the transcription and subsequent translation of CYP2B6 and CYP3A4. These two DMEs represent about 50% of the drug metabolizing potential in the body. […] Recently, there have also been studies performed indicating CARs role in energy metabolism and cancer therapy. Therefore, inducing CARs activity could have a potential effect on diabetes and cancer. Identifying environmental toxins and compounds which modulate CAR, through the use of the Tox21 10K compound collection, will be an important step in determining the toxicity and potential therapeutic effects these factors will have on the human body. To differentiate true CAR agonists from cytotoxic substances, the assay is multiplexed with a cell viability assay.
# Tox21 Assay Protocol Summary: A double-stable (hCAR and CYP2B6-2.2kb) transfected cell line, derived from human hepatoma (HepG2) cells, was utilized for the duration of the quantitative high-throughput screens. The HepG2-CYP2B6-hCAR cells were dispensed at 2500 cells/4 uL/well in 1536-well white solid bottom plates using a Multidrop Combi. After the assay plates were incubated at 37 C/5% CO2 for 4 hrs, 23 nL of compounds at 15 concentrations (from 5-48 columns) or positive control (from 1 to 4 columns) were transferred to the assay plates using a Pintool station. One uL of PK11195 (final concentration = 0.75 uM) was added, using a Flying Reagent Dispenser, inside each well. After a 23 hr incubation period at 37 C/5% CO2, 1 uL of CellTiter-Fluor reagent was added into each well of the assay plates using a Flying Reagent Dispenser. The fluorescence intensity in the plates was then measured using a ViewLux plate reader.
# Potency means the concentration at half of the fitted maximal effect.
SMILES,Potency,"viability change, negative = cytotoxic"
CCCCOC(=O)C(C)CC (stereo not given),inactive,
O=C1NCCN1CCN1CCC(c2cn(-c3ccc(F)cc3)c3ccc(Cl)cc23)CC1,11.9 µM (active),
O=C(O)CC(=O)O,inactive,
Clc1cc(Cl)c(-c2c(Cl)c(Cl)cc(Cl)c2Cl)cc1Cl,inactive,
Nc1ncnc2c1ncn2[C@@H]1O[C@H](COP(=O)(O)O)[C@@H](O)[C@H]1O,inactive,
Cc1cnccn1,inactive,
O=C(c1ccccc1)c1cc(Cl)ccc1O,inactive,
Oc1cc2ccccc2cc1O,inactive,
O=Cc1ccc(F)cc1,inactive,
CCNc1nc(NC(C)CC)nc(OC)n1 (stereo not given),inactive,
CCC(C)c1ccccc1 (stereo not given),inactive,
COC(=O)CC(C)CCC=C(C)C (stereo not given),inactive,
CC(=O)c1ccccc1N,inactive,
S=P(N1CC1)(N1CC1)N1CC1,inactive,
CC[N+](CC)(CC)Cc1ccccc1,inactive,
CC(C)=CCCC(C)O (stereo not given),inactive,
OCCCS,inactive,
CCCC(C)CCC(C)=O (stereo not given),inactive,
COC(=O)[C@]1(C)CCC[C@@]2(C)[C@H]1CC=C1C=C(C(C)C)CC[C@@H]12,inactive,
CC(COC(=O)c1ccccc1)OC(=O)c1ccccc1 (stereo not given),inactive,

SMILES,Potency,"viability change, negative = cytotoxic"
Cc1c(C(=O)O)cccc1[N+](=O)[O-],inactive,
CC(C)N=C(N)/N=C(\N)Nc1ccc(Cl)cc1,inactive,
N[C@@H](CSSC[C@H](N)C(=O)O)C(=O)O,,5.67% [at 0.349 µM]
CCc1cccc(CC)c1NC(=O)C(=O)O,inactive,
CCOC(=O)[C@@](C)(N)Cc1ccc(O)c(O)c1,inactive,
C/C=C/C(=O)Oc1c(CCCCCC(C)C)cc([N+](=O)[O-])cc1[N+](=O)[O-],19.3 µM (active),
CCC(=O)CC(C)CC (stereo not given),,-0.276% [at 0.349 µM]
COc1cc(C(=O)NS(=O)(=O)c2ccccc2C)ccc1Cc1cn(C)c2ccc(NC(=O)OC3CCCC3)cc12,inactive,
O=C[C@H](O)[C@H](O)[C@H](O)CO,inactive,
NCCCC(O)(P(=O)(O)O)P(=O)(O)O,inactive,
CCCCC(CC)COC(=O)c1ccc(O)cc1 (stereo not given),inactive,
O=CC1CC1,inactive,
CC(=O)O[C@@H]1C[C@@H]2CC[C@@]1(C)C2(C)C,inactive,
NC(=O)C(=O)N/N=C/c1ccc([N+](=O)[O-])o1,inactive,
CN1[C@@H]2CC[C@H]1CC(OC(=O)C(CO)c1ccccc1)C2 (stereo not given in full),inactive,
CCC1(c2cnc[nH]2)Cc2ccccc2C1,inactive,
O=C1c2c(O)ccc([N+](=O)[O-])c2C(=O)c2c([N+](=O)[O-])ccc(O)c21,24.1 µM (active),
COc1nccnc1CC(C)C,inactive,
Clc1ccc(C(c2ccccc2Cl)C(Cl)Cl)cc1 (stereo not given),inactive,
c1cc(OCC2CO2)cc(OCC2CO2)c1 (stereo not given),inactive,
